Measurements: the supplement of paper PMC6555819

Each sequence was assayed on VDR:RXRa (NR concentration 270 nM, RXRa partner concentration 90 nM) (assay: PBM binding z-score (relative to random genomic background probes); higher = stronger binding; sequences stand for … in GC…GCGATTGACAGCGTAGAATGAAGG).
Description: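 Protein-binding microarray (Agilent 4x180K custom design, double-stranded 60-nt probes: 5' GC cap, 34-nt variable region, 24-nt constant primer region; full probe sequence given). Purified or IVT nuclear receptor:RXRα heterodimers (3:1 NR:RXRα, mostly 270:90 nM) or homodimers were incubated for 1 h in PBS with 2% milk and no ligand, then detected with Alexa488 antibodies. Fluorescence from o1-orientation probes (~5 replicates averaged) was converted to z-scores against 500 random hg19 background probes. Variable regions are seed direct-repeat (DR0–DR5) sites, all their single-nucleotide variants and half-site ablations.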
TCATATGGGTAAACAGGTGAAAGTCCGTAAGTTA was tested, and the PBM binding z-score was 0.583. Sequence TCTGCTAGGTCTACGATGGTCAGCTAATCTGCTA has a PBM binding z-score of -0.625. Work on CCTAGCAGGCCAATCTGGGTCACGCAAGGCTTGA yielded a PBM binding z-score of 1.14. For CAGCCTCGGTCAGGGCCAGTATAGGAGGAACGTT, the PBM binding z-score was -0.628. For CGAACGAGGGCATGAGTTTATAGCAAATGCCGAT, the PBM binding z-score was 3.02. CCCTACGGGTCACGAGGTTATAGCACGACGAGCG was tested, and the PBM binding z-score was 5.13. Work on ATCGAAAGGTCGAAGGTGATTATACCCACCCGAA yielded a PBM binding z-score of 2.61. TAACCTAGGTCATGGGCCAGTATACCACGCGAAC showed a PBM binding z-score of 2.88. ATCTCTAGGTAATAAGTTCAGTGAAAGAGAGGAC showed a PBM binding z-score of 1.9. Work on ATCTCTAGGTAAGATTCAGTTCAGTGAAGAACGC yielded a PBM binding z-score of 0.961. Work on GCATATAGGTAATACAAGGTGAAAGTACGATTGT yielded a PBM binding z-score of 0.62. CCGACTGGGGCAGAAAGGTTATCATACCATCCGG gave a PBM binding z-score of 0.932. For TCTTGTAGATCATGCAGGTTAAGAAAGCCTGAGT, the PBM binding z-score was 0.976. Work on TATACAGGGGCAAAGGCCAGAGTACGAATGTCGA yielded a PBM binding z-score of 1.03. Work on AGAACGCGGGCAATGAGTTGATAGCACGGGTGGC yielded a PBM binding z-score of 1.56. TCTAGTTGGTCCAAGGTCACACACTCGAAATGCG was tested, and the PBM binding z-score was 3.77. For CAAACTAGGTCATAGGTCAAAGTCGAGCCAACCA, the PBM binding z-score was 4.9. In the case of TCTATTAGTTGAATGGCAACCGACGAGTCCGTTT, the PBM binding z-score was 0.746. TCAGACACGTGAAGGTAACTCAGGTACGCAGTCG gave a PBM binding z-score of 0.881. ATATGTAGGTTAAGGTTCATTCAGGTTGGTTCGC gave a PBM binding z-score of 5.06. CCTAGTTGGTCAAGATCACACACGCTATAGGTAC showed a PBM binding z-score of 0.862. In the case of AGTCAAAGTTCAGGGCGAGGTAACGTAAAGCACG, the PBM binding z-score was 3.27. AGAATGAGGTTATACGTAGATTAGGGAAGAAAGT gave a PBM binding z-score of 1.44. Work on CCTTACGGGGCACGAGGTTATAGCACGACGAGCG yielded a PBM binding z-score of 0.986. Sequence AGAATGAGGTTACCAAAGATCAGGGTAACGCTTG has a PBM binding z-score of 1.6. ATCTCTAGGTAAGACTCAGTTCAGTTAAGAACGC gave a PBM binding z-score of 1.12. In the case of AGTCAAAGTTCACTAGGTAACGAAAGATTCAGCT, the PBM binding z-score was 3.25. TCATATAGGTAAATGCTCGGTGAAAGTCCGATCT showed a PBM binding z-score of 1.01. TCATATAGGTAAAAGGTGAAGGTCGGTGTGGTAA showed a PBM binding z-score of 1.92. Sequence GCATATGGGTAATACAAGGTGAAAGTCCGATTGT has a PBM binding z-score of 0.212. CAAAGTAGGTCAAAGGTCAAAGTCGAGCCAACCA was tested, and the PBM binding z-score was 6.63. ATATGTAGGTTACACCCGGGTCATTCAGGCTATG was tested, and the PBM binding z-score was 4.27. For AATACAGGGTCACTAGGCAAGAGTAGGTACGAAT, the PBM binding z-score was 3.97. Sequence CAAACTATGTCAAGAGGTCAAAGTCCGCTTCCCG has a PBM binding z-score of 5.15. Work on TAGCCTAGGTCATTCAGGGCCCAGTATAGAAAGC yielded a PBM binding z-score of 2.8. TCTATTAGTTGAAGGGCAACCTACGAGTCCGTTT showed a PBM binding z-score of 0.986. Sequence TCGAGTATGTTAGTCGGGGCATTCAGCCAACATA has a PBM binding z-score of 0.158. CCGGCTGGGGCAAGGTTACCATAACGCACAGCCA gave a PBM binding z-score of -0.269. ATGGAAAGGTCGAAGGTGAGTATACCCACCCGAA gave a PBM binding z-score of 2.81. AGAAGGAGGGCACGCTGAGTTGATAGCAGAGTAG was tested, and the PBM binding z-score was 1.41.
